Reference: PubChem BioAssay (Tox21)
Records with an inconclusive call do not appear. Activity calls are given as the source filed them. Unless noted, calls come from the whole dose curve; as a rule, active = well fitted curve in the direction sought with a large enough effect in the repeat runs; inconclusive = weak or mixed curves; inactive = no such curve, though single readings can be large; an effect the other way counts as inactive or inconclusive.

Columns and labels:
[1] = A CellTox Green Cytotoxicity Assay to monitor cytotoxicity in HepG2 cells - 0 hour (AID 1224882); note: nearly all actives have a fitted effect of over 35% in size
Outline: (§1)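 Measurements at 0, 8, 16, 24, 32 and 40 h of treatment captured CellTox Green fluorescence in HepG2 cells that had been co-plated with reagent and preincubated 5 h at 37 C/5% CO2.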

[2] = A CellTox Green Cytotoxicity Assay to monitor cytotoxicity in HEK293 cells - 8 hour (AID 1224884); note: nearly all actives have a fitted effect of over 35% in size
Outline: (§2)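 Tox21 screen in HEK293: membrane-impermeant cyanine dye fluoresces on binding dead-cell DNA; compound pinned 5 h post-seeding, plates held at 37 C, signal read repeatedly through 40 h.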

[3] = qHTS RealTime-Glo MT Cell Viability Assay in HepG2 cells - 16 hour (AID 1224885); note: nearly all actives have a fitted effect of over 50% in size
Outline: (§3)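 Viability was tracked continuously by NanoLuc luminescence from prosubstrate reduced by living HepG2 cells, at successive time points over 40 h of compound exposure. Cells with reagent were preincubated 5 h at 37 °C before compound addition.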

[4] = qHTS RealTime-Glo MT Cell Viability Assay in HEK293 cells - 24 hour (AID 1224886); note: top concentration of the series differs between compounds; nearly all actives have a fitted effect of over 50% in size
Outline: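 Viability tracked continuously by luminescence as live cells reduce a prosubstrate for NanoLuc; HEK293 cells preincubated 5 h, compound-treated at 37 C, and read at 0, 8, 16, 24, 32 and 40 h.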

[5] = qHTS RealTime-Glo MT Cell Viability Assay in HEK293 cells - 8 hour (AID 1224887); note: top concentration of the series differs between compounds; nearly all actives have a fitted effect of over 50% in size
Outline: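 HEK293 + NanoLuc + prosubstrate, 600 cells/well; 5 h, 37 C/5% CO2; compound 23 nL in DMSO by pintool; 37 C; luminescence read at 0, 8, 16, 24, 32 and 40 h time points.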

[6] = A CellTox Green Cytotoxicity Assay to monitor cytotoxicity in HEK293 cells - 16 hour (AID 1224888); note: nearly all actives have a fitted effect of over 35% in size
Outline: as §2

[7] = A CellTox Green Cytotoxicity Assay to monitor cytotoxicity in HepG2 cells - 8 hour (AID 1224890); note: nearly all actives have a fitted effect of over 45% in size
Outline: as §1

[8] = qHTS assay to identify small molecule antagonists of the estrogen receptor alpha (ER-alpha) signaling pathway using the BG1 cell line in the presence of 0.1 nM 17-beta-estradiol - cell viability counter screen (AID 1259241); note: nearly all actives have a fitted effect of over 40% in size
Outline: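 Live-cell protease activity (CellTiter-Fluor fluorescence, 30 min) was read in the same wells after VM7Luc4E2 cells had been exposed to compounds with 0.1 nM 17beta-estradiol for 22 hr at 37C.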

[9] = qHTS assay to identify small molecule antagonists of the androgen receptor (AR) signaling pathway using the MDA cell line in the presence of 0.5 nM R1881 - cell viability counter screen (AID 1259242); note: nearly all actives have a fitted effect of over 45% in size
Outline: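 Concentration-response screen of compounds for toxicity in MDA-kb2 reporter cells: 16 hr at 37C with 0.5 nM R1881, endpoint live-cell protease fluorescence measured in the reporter wells.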

[10] = qHTS assay to identify small molecule HDAC inhibitors - cell viability counter screen (AID 1259365); note: series mostly up to about 92 µM; nearly all actives have a fitted effect of over 50% in size
Outline: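 HCT-116 (wild type), 1,500 cells/well, overnight 37C/5% CO2; compound in DMSO 2hr; CellTiter-Glo 30min RT; luminescence read.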

[11] = qHTS assay to identify small molecule agonists of the sonic hedgehog signaling (Shh) pathway - cell viability counter screen (AID 1259366); note: nearly all actives have a fitted effect of over 50% in size
Outline: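 CellTiter-Fluor fluorescence read-out, 1 hr at 37C, added after 23hr compound exposure. Cells: 3T3 Gli1-Luc, an NIH/3T3 clone with stably integrated Gli1-Luc reporter, plated 4hr before compound.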

[12] = qHTS assay to identify small molecule antagonists of the sonic hedgehog signaling (Shh) pathway - cell viability counter screen (AID 1259367); note: nearly all actives have a fitted effect of over 55% in size
Outline: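 Fluorescence read-out (CellTiter-Fluor, 1 hr at 37C) taken after 23 hr compound treatment of 3T3 Gli1-Luc cells stimulated with conditioned medium. Cells were seeded at 2,000 per well and pre-incubated 4 hr.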

[13] = qHTS assay to identify small molecule agonists of the sonic hedgehog signaling (Shh) pathway (AID 1259368; calls by dose curve;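 note: NIH/3T3-derived 3T3Gli1-Luc cells carrying a stable Gli1-driven firefly luciferase reporter; series mostly up to about 92 µM; nearly all actives have a fitted effect of over 15% in size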)
Outline: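 Hedgehog pathway agonism scored by increased firefly luciferase luminescence in 3T3Gli1-Luc cells treated 24 hr at 37 C; detection used a 30 min room-temperature reagent incubation.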

[14] = A CellTox Green Cytotoxicity Assay to monitor cytotoxicity in HepG2 cells - 32 hour (AID 1224883); note: nearly all actives have a fitted effect of over 50% in size
Outline: as §1

[15] = qHTS RealTime-Glo MT Cell Viability Assay in HepG2 cells - 0 hour (AID 1224889); note: nearly all actives have a fitted effect of over 50% in size
Outline: as §3

[16] = qHTS assay to identify small molecule phospholipidosis (PLD) inducers (AID 1259344; active = well fitted curve in the direction sought with a large enough effect; an effect the other way counts as inactive or inconclusive)
Outline: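 Read-out is LipidTOX Red fluorescence (ex 595/em 615) imaged in HepG2 cells after 24 h compound exposure at 37 C, with Hoechst nuclear counterstain (ex 352/em 461) allowing per-cell normalisation.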

[17] = qHTS assay to identify small molecule HDAC inhibitors (AID 1259364);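 note: wild-type HCT-116 cells with endogenous class I/II HDAC activity; top concentration of the series differs between compounds; nearly all actives have a fitted effect of over 45% in size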
Outline: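 Screening used wild-type human colon HCT-116 cells incubated overnight, dosed with compounds for 2 hours, and assayed with a homogeneous luminogenic HDAC I/II reagent for 30 minutes at room temperature.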

[18] = target: Estrogen receptor (Homo sapiens) (UniProt P03372); assay: qHTS assay to identify small molecule antagonists of the estrogen receptor alpha (ER-alpha) signaling pathway using the BG1 cell line in the presence of 0.1 nM 17-beta-estradiol (AID 1259244); note: nearly all actives have a fitted effect of over 50% in size
Estrogen receptor (Homo sapiens), sequence (P03372 whole entry, looked up): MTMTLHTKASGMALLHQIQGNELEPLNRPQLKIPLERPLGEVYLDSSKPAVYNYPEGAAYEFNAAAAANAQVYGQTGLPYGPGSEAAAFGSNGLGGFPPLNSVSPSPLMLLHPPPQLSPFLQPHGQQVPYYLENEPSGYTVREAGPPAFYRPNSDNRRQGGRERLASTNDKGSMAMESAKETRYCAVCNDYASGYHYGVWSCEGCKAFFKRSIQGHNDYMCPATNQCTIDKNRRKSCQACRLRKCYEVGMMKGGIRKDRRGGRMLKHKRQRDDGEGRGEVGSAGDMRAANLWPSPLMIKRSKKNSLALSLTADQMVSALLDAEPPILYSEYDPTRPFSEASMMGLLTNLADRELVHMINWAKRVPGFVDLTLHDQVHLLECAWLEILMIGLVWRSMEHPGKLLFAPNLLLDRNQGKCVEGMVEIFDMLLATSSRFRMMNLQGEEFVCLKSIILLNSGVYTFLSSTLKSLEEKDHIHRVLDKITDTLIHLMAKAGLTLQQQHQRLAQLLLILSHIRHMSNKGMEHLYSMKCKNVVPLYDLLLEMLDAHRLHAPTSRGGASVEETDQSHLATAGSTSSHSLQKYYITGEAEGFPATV
Outline: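 Compounds were tested against 0.1 nM (final) 17beta-estradiol in VM7Luc4E2 cells, which express full-length ER-alpha and an ERE-luciferase reporter; luminescence was recorded following 22 h exposure.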

Measured: Potency

c1coc(CNc2ncnc3nc[nH]c23)c1
not listed: [14] | [15] | [16] | [17] | [18]
inactive: all other assays above

C[C@H]1[C@H](NC(=O)/C(=N/OC(C)(C)C(=O)O)c2csc(N)n2)C(=O)N1S(=O)(=O)O (stereo in doubt)
not listed: [8] | [10] | [18]
inactive: all other assays above

O=C(O)CC(C(=O)O)S(=O)(=O)O (configuration not stated)
not listed: [8] | [10] | [12] | [16]
inactive: all other assays above

CCC(C)(CN(C)C)OC(=O)c1ccccc1 (configuration not stated)
not listed: [14] | [18]
inactive: all other assays above

CCCCCCCCCCCCSC
not listed: [3] | [10] | [14] | [16] | [18]
inactive: all other assays above

CCCn1cc[n+](C)c1C
not listed: [16] | [18]
inactive: all other assays above

CO[C@@]1(NC(=O)C(C(=O)O)c2ccc(O)cc2)C(=O)N2C(C(=O)O)=C(CSc3nnnn3C)CO[C@@H]21 (some centres not stated)
not listed: [1] | [3] | [4] | [16]
inactive: all other assays above

CN(C)CCCN(C)CCCN(C)C
not listed: [3] | [15] | [16]
inactive: all other assays above

CC(C)(C)OC(=O)c1cccc(N)c1
not listed: [4] | [16]
inactive: all other assays above
